The results in this text go back to PubChem BioAssay (NCI).

What all share (assay): NCI-60 one-dose screen, 48 h (100 = growth as untreated, 0 = no growth, -100 = all killed)
Holding throughout (conditions): 10 µM unless noted

Assay [1] concerns SR leukemia.
The subject of assay [2] is RPMI-8226 leukemia.
Assay [3] has as its system OVCAR-8 ovarian.
The test system of assay [4] is OVCAR-5 ovarian.
In assay [5] the test system is OVCAR-4 ovarian.
In assay [6] the test system is SK-OV-3 ovarian.
Assay [7] has as its system IGROV1 ovarian.
For assay [8], the system named is OVCAR-3 ovarian.
For assay [9], the system named is HS 578T breast.
The subject of assay [10] is NCI/ADR-RES ovarian.
Assay [11] deals with T-47D breast.
The test system of assay [12] is BT-549 breast.
In assay [13] the test system is MDA-MB-435 melanoma.
Assay [14] deals with SW-620 colon.
Assay [15] deals with MCF7 breast.
The subject of assay [16] is HCT-116 colon.
Assay [17] relates to HCC-2998 colon.
In assay [18] the test system is KM12 colon.

Each structure is given as a SMILES string. The panel holds about 83,000 compounds, 20% with a hit somewhere; the sample as a whole holds those more often.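 Single-concentration screen, 48 h exposure, 96-well plates. Endpoint: percent growth. Below 10 = active.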 Unmarked numbers belong to inactive results. Calls of active or inactive are those of the source.

Take `COc1c(N2CC3CCCNC3C2)c(F)cc2c(=O)c(C(=O)N/N=C/c3ccccc3)cn(C3CC3)c12` (configuration not stated): the growth was 8.2% (active) in assay [1]; 73.1% in [2]; 99.9% in assay [3]; 107% in [4]; 93.1% in assay [5]; 111% in assay [6]. Besides, the growth in assay [7] was 99.6%; in assay [8], 102%; in assay [9], 97.7%; in assay [10], 104%; in [11], 101%; in assay [12], 106%. Also, the growth in assay [13] is 101%; in assay [14] it was 102%; in [15] it was 84.1%; in assay [16], 81.1%; in assay [17] it was 113%; in assay [18], 101%.
`O=C(Cn1cc(-c2ccccc2)nn1)Nc1nc(-c2ccc(Cl)cc2)cs1`: the growth in [1] is 98.6%; in [2], 99.3%; in [3], 101%; in assay [4], 104%; in [5] it was 92.7%; in assay [6], 94.7%. Besides, the growth is 108% in assay [7]; 123% in assay [8]; 106% in assay [9]; 102% in assay [10]; 95% in [11]; 98.1% in assay [12]. For the same compound, the growth in [13] is 95.7%; in assay [14] it was 108%; in [15], 87%; in assay [16], 108%; in [17] it was 105%; in assay [18], 108%.
For the compound `COc1c(N2CC3CCCNC3C2)c(F)cc2c(=O)c(C(=O)N/N=C/c3ccc(F)cc3)cn(C3CC3)c12` (configuration not stated), the growth in [1] was -24.6% (active); in assay [2], 60.2%; in assay [3], 91.7%; in assay [4] it was 95.6%; in assay [5], 90.5%; in assay [6], 110%. For the same compound, the growth in [7] was 97.9%; in assay [8], 92.9%; in assay [9], 94.4%; in assay [10], 89.4%; in assay [11] it was 96.1%; in assay [12], 84.8%. In addition, the growth in assay [13] is 91%; in assay [14], 99.5%; in assay [15], 75.9%; in [16], 67.9%; in assay [17] it was 97.3%; in assay [18], 104%.
Turning to `O=C(CN1CCN(c2cc(=O)[nH]c3ccc(F)cc23)CC1)Nc1ccc(Cl)cc1`, the growth is 84.3% in assay [1]; 104% in assay [2]; 33.3% in [3]; 86.2% in [4]; 29.7% in assay [5]; 65.1% in assay [6]. Also, the growth in [7] was 67.1%; in [8], 60.5%; in assay [9] it was 34.6%; in assay [10], 76%; in [11] it was 66.3%; in assay [12], 47.6%. Also, the growth in assay [13] was 96%; in [14], 93.8%; in [15], 58.8%; in [16], 57.6%; in [17] it was 92.3%; in assay [18], 91.6%.
